# Compound activity as filed in PubChem.
# FBPA Giardia inh: inhibitors of Giardia lamblia fructose-1,6-bisphosphate aldolase. purified Giardia FBPA. 290,000 tested, 0.71% active. Potency, µM (highest dose often 59.6 µM), without a hit: top-dose activity, negative = inhibition, actives largely listed as inhibitors; further: potency means the concentration at half of the fitted maximal effect; on the % scale 0 is the no-effect control and ±100 the full control effect; nearly all actives have a fitted effect of over 55% in size
# Target sequence (A8B2U2 whole entry, looked up): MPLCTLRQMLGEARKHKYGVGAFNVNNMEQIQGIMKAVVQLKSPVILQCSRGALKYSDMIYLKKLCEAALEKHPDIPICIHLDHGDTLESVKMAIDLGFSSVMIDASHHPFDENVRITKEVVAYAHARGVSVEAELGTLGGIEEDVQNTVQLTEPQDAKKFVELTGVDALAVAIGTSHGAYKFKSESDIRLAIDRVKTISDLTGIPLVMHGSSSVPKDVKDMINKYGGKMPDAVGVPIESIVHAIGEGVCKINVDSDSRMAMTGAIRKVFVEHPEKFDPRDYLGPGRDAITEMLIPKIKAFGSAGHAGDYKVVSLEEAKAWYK
#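 40 nM FBPA preincubated 10 min at RT with compound (up to 57.5 uM final), then substrate plus GAPDH/TPI/NAD/arsenate coupling and diaphorase/resazurin added. Fluorescence read after 20 min at RT, 525/598 nm.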
# Cycloheximide cs: counter-screen for Shiga toxin inhibitors: cycloheximide protein synthesis inhibition | AID 2314 | max response, % | 300,000 tested, 12% active | cell reporter, cycloheximide protein synthesis inhibition counterscreen; in the data active means max response mostly above about 13%, no sharp cut-off; inactive means mostly below about 14%; further: read at 38.3 µM for the half of the compounds with a filed dose; 0% is about no effect
# LmPK inh: inhibitors of Leishmania mexicana pyruvate kinase; purified LmPK, Kinase-Glo ATP luminescence, 1 h; Q27686; AID 1721; 290,000 tested, 0.37% active; Potency, µM (top dose mostly 57.5 µM), inactives show top-dose activity change, negative = inhibition, actives largely listed as inhibitors; further: potency means the concentration at half of the fitted maximal effect; on the % scale 0 is the no-effect control and ±100 the full control effect
#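 Pyruvate kinase activity monitored as ATP production (luciferase luminescence). Conditions: 0.1 nM enzyme, 0.5 mM PEP, 0.1 mM ADP, 1 h, RT; normalized against uninhibited and no-enzyme wells.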
# Shiga inhibitor: inhibitors of Shiga toxin in Vero cells. Vero cells, Shiga toxin protein synthesis inhibition reporter. inhibition, % at 38.7 µM. 290,000 tested, 9.2% active. AID 2315; in the data active means inhibition mostly above about 28%, no sharp cut-off; inactive means mostly below about 43%; further: 0% is about no effect
# NS1 inh: influenza NS1 inhibition. Potency, µM (top dose mostly 46.1 µM), without a hit: top-dose activity, positive = more growth. 270,000 tested, 0.4% active. AID 2326; calls by dose curve; further: potency means the concentration at half of the fitted maximal effect; actives are rising curves; nearly all actives have a fitted effect of over 50% in size
#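 Read-out: OD600 growth recovery of NS1-expressing budding yeast. Cells grown overnight at 30C in -URA glucose medium, washed, resuspended and diluted 1:100 in 2% galactose assay medium, pH 6.0. Same strain lacking NS1 served as positive control.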
# An asterisk follows results filed as active; ? = inconclusive; . = no result given; + = active, no number; [ ] = remark or other dose. Rows were chosen to be rich in hits. Some 14% of all compounds tested hit in one or more screens of this group. Unless noted, the call rests on the fitted dose curve; in most records, active means well fitted curve in the direction sought with a large enough effect; inconclusive means small, poorly fitted or top-dose-only effect, or another doubt; inactive means no such curve, though single readings can be large; an effect the other way counts as inactive or inconclusive.
SMILES,FBPA Giardia inh,Cycloheximide cs,LmPK inh,Shiga inhibitor,NS1 inh
CC1Cc2cc(/C(O)=C3/C(=O)C(=O)N(CC4CCCO4)C3c3ccco3)ccc2O1 (stereo unspecified),-3.9%,41.3*,-9.3%,74.3*,3.5%
COc1ccc(C(=O)NC2CC(C)(C)Cc3c2cnn3-c2ccccc2)cc1OC (stereo unspecified),.,-1.5,-6.1%,-4.8,-19.8%
CC(=O)Nc1sc(N/N=C\c2ccccc2)nc1-c1cccs1,-18.6%,31.1*,0.4%,+,-7.1%
O=C(O)c1ccc2c(=O)n3c(nc2c1)/C(=C/c1ccc(Cl)cc1Cl)CC3,1.0%,-1.5,2.9%,3.6,1.7%
O=C(Cn1cccc1)NCc1cccs1,2.9%,-1.0,3.2%,-2.7,4.5%
CC(C)c1ccc(NC(=O)[C@H](Cc2c[nH]c3ccccc23)NC(=O)[C@@H]2Cc3ccccc3CN2)cc1,?,24.2*,-4.9%,26.9,17.0%
Cc1ccc(S(=O)(=O)/N=C(/NC(=S)Nc2ccccc2)c2ccccc2)cc1,?,29.9*,2.3%,73.2*,-1.3%
Cc1ccc(-c2csc(NC(=O)C3=COCCO3)n2)cc1,-1.2%,42.0*,-1.5%,51.4*,-8.4%
COc1cccc(C(=O)Nc2ccc3c(c2)CCCN3C(=O)c2cccs2)c1OC,.,26.2*,-1.0%,49.0*,0.2%
Cc1cccc(N2C(=O)CC(N(O)c3ccccc3)C2=O)c1 (stereo unspecified),-0.3%,27.9*,1.6%,59.4,-0.6%
O=C(Nc1nnc(Cc2ccc([N+](=O)[O-])cc2)s1)c1ccc2c(c1)OCO2,-1.8%,15.5,3.7%,33.5,-0.1%
CSc1cccc(NC(=O)CN(C)S(=O)(=O)c2ccc(F)cc2)c1,-1.6%,-2.5,-4.4%,4.2,-14.8%
CNC(=S)N/N=C(\C)c1ccc(C)c(C)c1,-14.3%,-1.4,-6.1%,48.8,-25.1%
CC(C)[C@H](NC(=O)c1ccco1)C(=O)Nc1ccc(OC(F)F)cc1,0.4%,-1.0,0.0%,1.8,2.5%
Cc1ccc(/C=c2\sc3nc(-c4cccnc4)nn3c2=O)cc1,-3.0%,-2.0,4.5%,1.8,-30.5%
CC(=O)c1cccc(NC(=O)c2ccccc2-c2ccccc2C(=O)O)c1,?,-4.8,6.1%,-15.7,18.7%
Cc1ccccc1CCNC(=O)C1CCC(=O)N(CCc2cccc(F)c2)C1 (stereo unspecified),4.4%,12.3,-3.8%,10.4,-1.8%
Cc1cc(C(=O)N/N=C/c2ccc[nH]2)n[nH]1,-23.0%,15.9*,-19.9%,36.4*,-4.6%
CC(C)Oc1cccc(C(=O)C2CCCN(C(=O)c3ccc4c(c3)OCO4)C2)c1 (stereo unspecified),12.9%,2.2,3.8%,-2.4,-6.3%
COc1cccc(NC(=O)c2cc3ccccc3cc2OC)c1,0.3%,54.6*,4.1%,107.8*,-2.8%
CN(C)N1C(N)=C(C#N)C(c2cccs2)C2=C1CC(C)(C)CC2=O (stereo unspecified),17.7µM*,1.3,-0.1%,16.8,.
CN1C(=O)c2cccc(N(C)C)c2C1=O,6.8%,-2.6,0.4%,24.2,2.3%
FC(F)Sc1ccc(NC(=S)NC2CCCC2)cc1,-3.5%,37.8*,-0.3%,63.9*,.
O=C(c1ccc(Cl)cc1)c1cnc(Nc2ccccc2Cl)s1,-0.6%,50.0*,-3.8%,120.2*,-9.0%
O=C(CSc1ccc2nnc(-c3ccc(F)cc3)n2n1)NCC1CCCO1 (stereo unspecified),-2.4%,-3.0,0.2%,1.7,5.3%
SMILES,FBPA Giardia inh,Cycloheximide cs,LmPK inh,Shiga inhibitor,NS1 inh
COc1ccc(-c2nc(C=O)cs2)cc1,0.8%,13.2*,-16.0%,39.2*,-32.6%
O=C(Nc1ccccc1-c1nc2ccccc2s1)c1ccco1,-0.8%,38.6*,0.0%,105.9*,-4.6%
O=C(Nn1cnnc1)c1ccc(Cl)cc1[N+](=O)[O-],-17.2%,-1.2,-0.4%,.,0.7%
Cc1cc(C(=O)NNC(=O)c2cccc(Cl)c2)no1,-3.7%,6.6,0.0%,-4.9,0.3%
CCOC(=O)CCN1C(=O)[C@H]2[C@H]3[C@H](O)[C@H](O)C/C(=N/OC[C@@H](O)COCc4ccco4)[C@@H]3CC[C@@H]2C1=O,2.0%[12.9 µM],.,.,.,.
COc1ccccc1NC(=O)CNC(=O)Cn1cnc2sc(C)c(C)c2c1=O,.,-7.4,-3.2%,-3.3,2.8%
COCCn1c(=O)c(-c2ccc(OC)cc2)nc2cnc(N3CCNCC3)nc21,-1.1%,.,.,.,.
Cc1cc2c(nc1C)CCCN2C[C@H](C)O/N=C1/[C@H]2O[C@@H]2[C@@H](O)[C@H]2[C@H]1CCn1c(=O)n(-c3ccccc3)c(=O)n12,0.2%[12.9 µM],.,.,.,.
COc1cccc([C@@H]2Oc3ccc(OC)cc3C(=O)[C@H]2OC(=O)NS(=O)(=O)c2ccc(F)cc2)c1,0.5%,.,.,.,.
CCCC(=O)NC(NC(=S)Nc1ccc(N=Nc2ccccc2)cc1)C(Cl)(Cl)Cl (stereo unspecified),-7.4%,34.6*,1.1%,39.4*,3.7%
O=C(NCc1csc(-c2cccs2)n1)c1ccccc1,9.9%,32.3*,-0.9%,38.2*,-8.4%
COc1ccc(CNC(=O)C2CCN(S(=O)(=O)c3ccc4c(c3)CC(C)N4C(C)=O)CC2)cc1 (stereo unspecified),6.4%,2.7,1.1%,13.7,-7.0%
O=C(CSc1nc2ccccc2s1)N/N=C/c1cc([N+](=O)[O-])ccc1O,15.1%,16.9*,0.3%,39.8*,-43.3%
COc1ccc(C(=O)CSc2nc(C)cc(C)n2)cc1C,0.9%,6.2,-6.6%,11.6,-15.2%
NC(=O)c1c(NC(=O)c2ccccc2)sc2c1CCc1ccccc1-2,-5.0%,21.3*,-2.9%,32.9,-2.0%
CCCCc1nc2cc(C(=O)N3CCC(OCCOC)CC3)ccc2o1,.,27.7*,4.3%,72.6*,2.1%
Cc1cccc(NC(=O)c2ccc(COc3ccccc3)o2)n1,.,16.3*,-7.6%,39.7*,-25.0%
COCCNC(=O)c1ccc2c(c1)CCN2S(C)(=O)=O,2.4%,0.2,-0.6%,-10.7,.
CCc1ccc(N2C(=O)C3CCCN3C2=S)cc1 (stereo unspecified),6.6%,12.6,-5.3%,51.6*,-2.9%
CCN(CC)c1ccc(C(=C2C=CC(=[N+](CC)CC)C=C2)c2ccccc2)cc1,17.7µM*,-20.0,.,-25.2,.
CC(=O)Nc1ccc(Nc2ccccc2)cc1,0.4%,27.1*,1.3%,59.1*,-7.7%
CCc1nnc(NC(=O)c2ccc(-c3ccc(Cl)cc3)o2)s1,1.9%,2.0,0.1%,42.8,-3.3%
OC1CCC(NC(=S)Nc2ccc(SC(F)F)cc2)CC1 (stereo unspecified),-0.3%,36.0*,1.3%,75.0*,.
Cc1cc(-c2nnc(SCC(=O)Nc3ccccc3C(F)(F)F)o2)c(C)n1-c1ccccc1,0.0%,39.5*,-1.1%,57.5,8.2%
CC(=O)[C@H]1CC[C@@H]2[C@H]3CC=C4C[C@@H](O)CC[C@]4(C)[C@H]3CC[C@]12C,2.6%[21.7 µM],.,.,.,.
O=C1NC[C@H](c2ccccc2)N1,-2.3%,.,.,.,.
Cc1cc(Cl)nc(NC(=O)CSc2ccc(Cl)cc2)n1,.,.,.,.,-3.1%
